From PubChem BioAssay (EPA / NIEHS) come the findings set out here.

The source holds several records for some structures; these can differ, active in one and inactive in another. Active and inactive are the calls of the source. The calls were made as follows: active = hit-call score of the fitted dose curve at least 0.9, where 1 is the maximum; inactive = score below 0.9.

Test [1] deals with Bile acid receptor (Homo sapiens) (UniProt Q96RI1). Description: ATG_IR1_CIS: Attagene CIS-FACTORIAL HepG2 Assay for human Nuclear Receptor Subfamily 1 Group H Member 4 (NR1H4), IR1 submotif (AID 2282946). Conditions: IR1 reporter transcription, actives raise or lower the signal. In short, it runs like this: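 Readout: reporter transcript levels by RT-PCR with fluorescent capillary electrophoresis, from HepG2 cells transiently transfected with multiplexed cis-regulated reporters and dosed 24 h. Gain- or loss-of-signal fitted versus DMSO negative control.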

Test [2] is described as follows: ATG_GRE_CIS: Attagene CIS-FACTORIAL HepG2 Assay for human Glucocorticoid Response Elements (GRE) (AID 2282947). The note with it: HepG2 GRE cis-reporter, Attagene multiplex mRNA; actives raise or lower the signal. In short, it runs like this:
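Cells (HepG2) bearing transfected cis-promoter reporter transcription units were treated with chemical for 24 hours. Reporter mRNA was measured via RT-PCR with capillary electrophoresis, and activity was fitted in both directions relative to DMSO.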

The nature of test [3]: ATG_ISRE_CIS: Attagene CIS-FACTORIAL HepG2 Assay for human Interferon Regulatory Factor 1 (IRF1) binding to an Interferon-Stimulated Response Element (ISRE) (AID 2282948). The note with it: HepG2 ISRE cis-reporter (Attagene), mRNA transcription readout; actives raise or lower the signal. The method, boiled down: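 Multiplexed mRNA reporter readout in human liver HepG2 cells: cis-element-driven reporters transfected, compound added for 24 h, transcripts amplified, fluorescently labelled and sized by capillary electrophoresis; curve fitting bidirectional against DMSO.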

The nature of test [4]: ATG_M_32_CIS: Attagene CIS-FACTORIAL HepG2 Assay for M32 Transcription Factor (Internal Marker) (AID 2282949).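 Also: background control marker of the multiplexed CIS panel rather than a real target.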 The note with it: HepG2 Attagene cis-factorial M32 reporter, mRNA; actives raise or lower the signal. The method, boiled down: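 HepG2 human liver cells transiently transfected with cis-promoter-driven multiple reporter transcription units, dosed 24 h. Reporter mRNA quantified by RT-PCR, FAM-labelled primer extension, HpaI digest and capillary electrophoresis; bidirectional fit versus DMSO baseline.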

Test [5] in a line: ATG_M_06_CIS: Attagene CIS-FACTORIAL HepG2 Assay for M06 Transcription Factor (Internal Marker) (AID 2282950). The note with it: HepG2 Attagene CIS-FACTORIAL M06 internal marker reporter; actives raise or lower the signal. The method, boiled down: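 Fluorescence-labelled RT-PCR products from cis-promoter reporter units, cut with HpaI and resolved by capillary electrophoresis, give the signal. Cells are human HepG2, dosed for 24 h. Serves as background control, fitted relative to DMSO.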

The target in test [6] is Hepatocyte nuclear factor 6 (Homo sapiens) (UniProt Q9UBC0). Description: ATG_HNF6_CIS: Attagene CIS-FACTORIAL HepG2 Assay for human Hepatocyte Nuclear Factor 6 (HNF6) (AID 2282952). Conditions: HepG2 Attagene cis-factorial HNF6 reporter transcription; actives raise or lower the signal. The method, boiled down:
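Twenty-four-hour chemical treatment of reporter-transfected HepG2 cells precedes RNA isolation, DNase-treated reverse transcription and PCR of reporter sequences. Labelled fragments are sized by capillary electrophoresis and fitted bidirectionally versus DMSO.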

The target of test [7] is Heat shock factor protein 1 (Homo sapiens) (UniProt Q00613). As to the kind of experiment: ATG_HSE_CIS: Attagene CIS-FACTORIAL HepG2 Assay for human Heat Shock Transcription Factor 1 (HSE) (AID 2282953). Conditions: HepG2 HSE cis-reporter, Attagene RNA transcription; actives raise or lower the signal. The method, boiled down: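 After a 24 h incubation with test chemical, transfected HepG2 cells were harvested for RNA; reporter transcripts were measured by RT-PCR and capillary electrophoresis. Values reflect gain or loss of signal relative to DMSO.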

Test [8] is described as follows: ATG_MRE_CIS: Attagene CIS-FACTORIAL HepG2 Assay for human Metal Responsive Element (MRE) (AID 2282954). Conditions: HepG2 MRE cis-reporter transcription, Attagene multiplex; actives raise or lower the signal. In short, it runs like this: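 Cells were transfected with cis-promoter reporter transcription units, then dosed for 24 h. RNA was reverse-transcribed, amplified, fluorescently labelled and resolved by capillary electrophoresis, and activity was fitted in both directions relative to DMSO.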

The nature of test [9]: ATG_PBREM_CIS: Attagene CIS-FACTORIAL HepG2 Assay for human Phenobarbital-responsive Enhancer Module (PBREM) (AID 2282955). Conditions: HepG2 PBREM cis-reporter, Attagene multiplexed transcription; actives raise or lower the signal. The method, boiled down:
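Fluorescence of labelled reporter cDNA fragments, resolved by capillary electrophoresis, gives mRNA induction in transfected HepG2 cells treated for 24 h; DMSO serves as negative control and baseline.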

For test [10], the target named is Paired box protein Pax-6 (Homo sapiens) (UniProt P26367). Description: ATG_Pax6_CIS: Attagene CIS-FACTORIAL HepG2 Assay for human Paired Box 6 (PAX6) (AID 2282956). Conditions: HepG2 CIS-FACTORIAL PAX6 reporter transcription, RNA readout; actives raise or lower the signal. In short, it runs like this: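 Fluorescent RT-PCR products separated by capillary electrophoresis report PAX6-linked promoter mRNA in HepG2 cells 24 h post-dose. Curves fitted bidirectionally, DMSO as negative control.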

Test [11] in a line: ATG_PXRE_CIS: Attagene CIS-FACTORIAL HepG2 Assay for human Pregnane X Receptor Element (PXRE) (AID 2282957). The note with it: HepG2 Attagene CIS-FACTORIAL PXRE reporter, mRNA; actives raise or lower the signal. The method, boiled down: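 Bidirectional activity, baselined to DMSO, derived from reporter mRNA fluorescence (RT-PCR plus capillary electrophoresis) in HepG2 cells bearing cis-promoter reporter units, 24 h exposure.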

Test [12] can be described thus: ATG_PPRE_CIS: Attagene CIS-FACTORIAL HepG2 Assay for human Peroxisome Proliferator-activated Response Element (PPRE) (AID 2282958). The note with it: HepG2 PPRE cis-element reporter, Attagene transcription factor profiling; actives raise or lower the signal. In short, it runs like this:
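Cells are first transfected transiently with the multiplexed reporter library, then dosed for 24 h. Total RNA is reverse-transcribed, amplified, fluorescently end-labeled and HpaI-cut before capillary electrophoresis; activity is fitted bidirectionally against DMSO controls.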

Test [13] is described as follows: ATG_Sox_CIS: Attagene CIS-FACTORIAL HepG2 Assay for human SRY-box transcription factor (SOX) (AID 2282960). Conditions: HepG2 Attagene cis-factorial SOX reporter, mRNA; actives raise or lower the signal. In short, it runs like this: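 Transient MRTU transfection of HepG2; 24 h compound incubation; TriZol RNA, oligo(dT) RT, PCR, 6-FAM primer extension, HpaI cut, CE. Bidirectional fit, DMSO = baseline.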

Test [14] addresses Transcription factor Sp1 (Homo sapiens) (UniProt P08047). Description: ATG_Sp1_CIS: Attagene CIS-FACTORIAL HepG2 Assay for human Specificity Protein 1 (Sp1) (AID 2282961). The note with it: HepG2 Sp1 cis-reporter transcription, actives raise or lower the signal. The method, boiled down:
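Endogenous Sp1 activity was gauged in human liver HepG2 cells bearing transfected reporter units under a cis-regulating promoter. After 24 h dosing, reporter mRNA was quantified by RT-PCR with capillary electrophoresis, and activity fitted bidirectionally versus DMSO.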

A short description of test [15]: ATG_SREBP_CIS: Attagene CIS-FACTORIAL HepG2 Assay for human Sterol Regulatory Element Binding (SREBP) (AID 2282962). Conditions: HepG2 Attagene cis-factorial SREBP reporter, mRNA; actives raise or lower the signal. The method, boiled down:
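Endogenous factor activity is measured in HepG2 through multiplexed reporter units under cis-element control. Following a 24 h incubation, reporter transcripts are reverse-transcribed, PCR-amplified and sized by capillary electrophoresis; activity is fitted in both directions relative to DMSO.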

Test [16] deals with Signal transducer and activator of transcription 3 (Homo sapiens) (UniProt P40763). Description: ATG_STAT3_CIS: Attagene CIS-FACTORIAL HepG2 Assay for human Signal Transducer and Activator of Transcription 3 (STAT3) (AID 2282963). Conditions: HepG2, Attagene cis-factorial STAT3 reporter transcription; actives raise or lower the signal. In short, it runs like this:
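HepG2, MRTU-transfected, 24 h dosing. RNA → RT → PCR → FAM label → HpaI → CE. Bidirectional fit vs DMSO.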

Test [17] can be described thus: ATG_TCF_b_cat_CIS: Attagene CIS-FACTORIAL HepG2 Assay for human T-Cell-Factor with beta-catenin (TCF/b-cat) (AID 2282965). Conditions: HepG2 TCF/beta-catenin cis-reporter transcription, actives raise or lower the signal. In short, it runs like this: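 Using capillary electrophoresis as the read-out, labelled reporter cDNA fragments from transiently transfected HepG2 were sized and quantified. Exposure lasted 24 hours; activity in either direction was referenced to DMSO.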

The target of test [18] is Hypoxia-inducible factor 1-alpha (Homo sapiens) (UniProt Q16665). Description: ATG_HIF1a_CIS: Attagene CIS-FACTORIAL HepG2 Assay for human Hypoxia Inducible Factor 1 (HIF1A) (AID 2282951). Conditions: HepG2 Attagene cis-factorial HIF1a reporter transcription; actives raise or lower the signal. In short, it runs like this: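 Measures endogenous transcription-factor activity through cis-regulated reporter mRNA in HepG2. Cells dosed 24 h; transcripts quantified by RT-PCR with 6-FAM-labelled products separated by capillary electrophoresis; DMSO serves as negative control.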

Test [19] in a line: ATG_TA_CIS: Attagene CIS-FACTORIAL HepG2 Assay for human TA Basal Promoter (AID 2282964). The note with it: HepG2 Attagene CIS-factorial TA basal promoter reporter; actives raise or lower the signal. The method, boiled down:
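Multiplexed mRNA reporter assay, HepG2, 24 h. Reporter cDNA amplified, 6-FAM primer-extended, HpaI-cut, CE-sized; DMSO = negative control and baseline.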

Test [20] is described as follows: ATG_RORE_CIS: Attagene CIS-FACTORIAL HepG2 Assay for human RAR-related Orphan Receptor Element (RORE) (AID 2282959). Conditions: HepG2 Attagene cis-factorial RORE reporter, mRNA; actives raise or lower the signal. In short, it runs like this:
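Cells were HepG2 carrying transfected cis-regulated reporter constructs, dosed for 24 hours. Total RNA was reverse-transcribed and reporter cDNA amplified, fluorescently labeled and sized by capillary electrophoresis. Activity was fitted bidirectionally relative to DMSO.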

As usually defined, the AC50 is the concentration at which the activity in the assay is half-maximal.

Sequence of Hypoxia-inducible factor 1-alpha (Homo sapiens) (Q16665 whole entry, looked up): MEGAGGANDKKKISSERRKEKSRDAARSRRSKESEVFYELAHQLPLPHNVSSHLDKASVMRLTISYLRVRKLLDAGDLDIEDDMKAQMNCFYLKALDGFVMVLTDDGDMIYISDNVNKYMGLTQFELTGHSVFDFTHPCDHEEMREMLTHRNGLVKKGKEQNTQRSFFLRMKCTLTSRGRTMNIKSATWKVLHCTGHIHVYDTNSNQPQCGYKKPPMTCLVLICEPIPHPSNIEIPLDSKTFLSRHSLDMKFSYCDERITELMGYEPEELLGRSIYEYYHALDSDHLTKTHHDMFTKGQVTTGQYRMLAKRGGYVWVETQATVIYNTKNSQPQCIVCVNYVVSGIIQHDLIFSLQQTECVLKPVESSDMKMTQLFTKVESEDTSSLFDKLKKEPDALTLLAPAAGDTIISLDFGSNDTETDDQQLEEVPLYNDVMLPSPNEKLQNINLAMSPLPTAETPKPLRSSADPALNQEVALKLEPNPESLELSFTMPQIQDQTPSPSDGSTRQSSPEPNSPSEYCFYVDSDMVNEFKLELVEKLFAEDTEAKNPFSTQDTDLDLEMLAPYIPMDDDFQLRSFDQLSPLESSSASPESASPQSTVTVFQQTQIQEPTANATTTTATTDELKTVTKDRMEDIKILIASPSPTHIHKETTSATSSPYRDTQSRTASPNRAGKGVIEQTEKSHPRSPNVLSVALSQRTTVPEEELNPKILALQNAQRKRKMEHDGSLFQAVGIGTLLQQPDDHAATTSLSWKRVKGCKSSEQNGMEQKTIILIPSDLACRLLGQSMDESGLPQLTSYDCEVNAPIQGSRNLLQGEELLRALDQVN
Sequence of Bile acid receptor (Homo sapiens) (Q96RI1 whole entry, looked up): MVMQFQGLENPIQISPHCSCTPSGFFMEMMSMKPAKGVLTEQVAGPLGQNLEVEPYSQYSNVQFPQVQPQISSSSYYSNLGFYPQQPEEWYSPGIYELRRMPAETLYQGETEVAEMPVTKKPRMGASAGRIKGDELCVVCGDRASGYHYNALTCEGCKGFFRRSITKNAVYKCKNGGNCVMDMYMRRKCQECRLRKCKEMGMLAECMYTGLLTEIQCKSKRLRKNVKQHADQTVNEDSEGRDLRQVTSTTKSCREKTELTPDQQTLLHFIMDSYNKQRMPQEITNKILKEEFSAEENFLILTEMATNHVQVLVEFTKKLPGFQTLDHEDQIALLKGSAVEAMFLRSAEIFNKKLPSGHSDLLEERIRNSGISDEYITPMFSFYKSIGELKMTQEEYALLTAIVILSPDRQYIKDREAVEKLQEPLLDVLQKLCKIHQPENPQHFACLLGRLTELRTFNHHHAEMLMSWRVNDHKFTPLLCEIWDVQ
Sequence of Signal transducer and activator of transcription 3 (Homo sapiens) (P40763 whole entry, looked up): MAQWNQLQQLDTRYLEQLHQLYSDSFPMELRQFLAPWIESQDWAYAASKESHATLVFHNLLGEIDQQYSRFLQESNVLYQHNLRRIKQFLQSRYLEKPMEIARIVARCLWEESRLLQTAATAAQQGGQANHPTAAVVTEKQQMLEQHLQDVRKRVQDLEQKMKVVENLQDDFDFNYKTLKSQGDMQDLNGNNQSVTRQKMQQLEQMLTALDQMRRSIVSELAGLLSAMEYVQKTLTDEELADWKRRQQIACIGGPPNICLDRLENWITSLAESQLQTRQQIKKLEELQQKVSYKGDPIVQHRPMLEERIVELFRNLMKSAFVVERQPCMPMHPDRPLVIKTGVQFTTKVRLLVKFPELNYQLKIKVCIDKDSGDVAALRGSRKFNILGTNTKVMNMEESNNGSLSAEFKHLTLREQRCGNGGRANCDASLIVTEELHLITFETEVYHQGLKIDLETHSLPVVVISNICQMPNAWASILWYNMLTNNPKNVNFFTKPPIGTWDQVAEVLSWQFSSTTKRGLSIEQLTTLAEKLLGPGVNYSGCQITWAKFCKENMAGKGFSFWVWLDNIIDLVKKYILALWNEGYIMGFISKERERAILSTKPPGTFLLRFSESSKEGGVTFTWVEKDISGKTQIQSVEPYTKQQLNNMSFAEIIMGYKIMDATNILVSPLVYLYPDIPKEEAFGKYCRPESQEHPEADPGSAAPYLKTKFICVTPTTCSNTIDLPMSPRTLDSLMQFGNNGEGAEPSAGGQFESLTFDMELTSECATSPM
Sequence of Heat shock factor protein 1 (Homo sapiens) (Q00613 whole entry, looked up): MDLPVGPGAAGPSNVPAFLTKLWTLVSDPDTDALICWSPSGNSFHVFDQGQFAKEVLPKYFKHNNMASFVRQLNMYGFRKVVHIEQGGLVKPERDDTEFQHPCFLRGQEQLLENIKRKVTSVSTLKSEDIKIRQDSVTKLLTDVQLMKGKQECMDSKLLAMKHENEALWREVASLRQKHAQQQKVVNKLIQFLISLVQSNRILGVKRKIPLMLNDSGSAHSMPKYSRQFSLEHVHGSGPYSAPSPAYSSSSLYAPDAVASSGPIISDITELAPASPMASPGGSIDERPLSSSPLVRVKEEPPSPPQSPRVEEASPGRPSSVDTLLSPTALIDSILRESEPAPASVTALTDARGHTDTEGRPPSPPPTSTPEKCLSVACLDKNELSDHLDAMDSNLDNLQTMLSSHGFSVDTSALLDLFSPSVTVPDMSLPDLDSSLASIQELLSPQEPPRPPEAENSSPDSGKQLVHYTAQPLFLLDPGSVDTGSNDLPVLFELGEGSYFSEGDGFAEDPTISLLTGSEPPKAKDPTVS
Sequence of Transcription factor Sp1 (Homo sapiens) (P08047 whole entry, looked up): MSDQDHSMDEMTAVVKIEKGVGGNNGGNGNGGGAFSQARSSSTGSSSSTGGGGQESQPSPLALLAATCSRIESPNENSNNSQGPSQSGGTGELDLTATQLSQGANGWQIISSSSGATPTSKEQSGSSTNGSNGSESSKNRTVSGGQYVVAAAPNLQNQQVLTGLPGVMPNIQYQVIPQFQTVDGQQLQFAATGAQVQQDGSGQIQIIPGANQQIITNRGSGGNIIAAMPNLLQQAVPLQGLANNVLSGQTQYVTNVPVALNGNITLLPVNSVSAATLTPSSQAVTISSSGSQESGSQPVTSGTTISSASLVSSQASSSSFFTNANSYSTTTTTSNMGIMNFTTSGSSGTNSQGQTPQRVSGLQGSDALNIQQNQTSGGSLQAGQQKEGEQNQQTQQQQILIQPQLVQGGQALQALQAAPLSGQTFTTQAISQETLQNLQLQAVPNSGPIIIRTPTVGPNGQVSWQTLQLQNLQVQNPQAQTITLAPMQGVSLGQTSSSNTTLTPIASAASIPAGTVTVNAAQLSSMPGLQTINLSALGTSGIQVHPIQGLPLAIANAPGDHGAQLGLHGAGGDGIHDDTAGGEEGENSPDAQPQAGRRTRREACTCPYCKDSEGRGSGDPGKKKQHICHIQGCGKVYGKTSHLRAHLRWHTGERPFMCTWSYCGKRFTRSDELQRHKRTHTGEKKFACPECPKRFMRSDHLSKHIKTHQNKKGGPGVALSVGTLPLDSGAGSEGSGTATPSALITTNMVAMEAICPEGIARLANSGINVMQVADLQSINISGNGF
Sequence of Paired box protein Pax-6 (Homo sapiens) (P26367 whole entry, looked up): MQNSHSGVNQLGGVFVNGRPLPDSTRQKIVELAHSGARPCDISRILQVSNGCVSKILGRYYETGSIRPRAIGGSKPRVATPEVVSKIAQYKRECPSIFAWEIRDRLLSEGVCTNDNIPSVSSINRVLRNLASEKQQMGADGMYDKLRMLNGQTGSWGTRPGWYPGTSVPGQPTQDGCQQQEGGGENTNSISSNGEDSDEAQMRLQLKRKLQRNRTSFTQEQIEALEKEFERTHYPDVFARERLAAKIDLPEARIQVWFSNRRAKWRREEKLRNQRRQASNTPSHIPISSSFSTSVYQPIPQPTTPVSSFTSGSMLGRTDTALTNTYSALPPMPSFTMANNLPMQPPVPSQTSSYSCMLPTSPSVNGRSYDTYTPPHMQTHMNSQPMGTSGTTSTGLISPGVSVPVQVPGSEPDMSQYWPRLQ
Sequence of Hepatocyte nuclear factor 6 (Homo sapiens) (Q9UBC0 whole entry, looked up, the tested form may be a part): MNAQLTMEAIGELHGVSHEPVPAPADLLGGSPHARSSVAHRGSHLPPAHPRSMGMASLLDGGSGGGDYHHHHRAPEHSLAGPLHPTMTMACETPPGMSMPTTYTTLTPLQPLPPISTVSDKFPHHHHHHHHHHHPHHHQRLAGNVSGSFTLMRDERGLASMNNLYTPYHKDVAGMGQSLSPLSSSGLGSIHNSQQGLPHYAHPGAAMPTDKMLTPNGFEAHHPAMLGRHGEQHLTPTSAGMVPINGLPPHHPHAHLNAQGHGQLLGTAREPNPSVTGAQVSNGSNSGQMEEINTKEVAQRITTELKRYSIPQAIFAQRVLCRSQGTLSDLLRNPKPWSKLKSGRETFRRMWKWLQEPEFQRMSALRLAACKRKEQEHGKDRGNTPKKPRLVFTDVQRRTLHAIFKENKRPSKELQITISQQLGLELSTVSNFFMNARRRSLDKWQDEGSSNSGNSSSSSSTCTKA

Consider `COc1ccc2cc(S(=O)(=O)N[C@H](CC(=O)N[C@H](Cc3ccc(CN4[C@H](C)CCC[C@@H]4C)cc3)C(=O)N(C)C(C)C)c3ccc4c(c3)OCO4)ccc2c1`, for which the call in test [1], in [2], in test [4], in [5], in test [6] and in test [7] was inactive. The result in [9], in test [10], in test [11], in test [12], in [13] and in test [14] was inactive. Further, the compound was classed as inactive in test [16]. In addition, the AC50 was 11 µM (active) in [3], 11 µM (active) in test [8], 0.564 µM (active) in test [15] and 11.2 µM (active) in test [17].
With `Clc1cc(Cl)c2c(c1)N=C1CCCCCN1C2`, the outcome in [1], in test [2], in test [3], in [4], in test [5] and in test [18] was inactive. The compound was called inactive in [6], in test [7], in test [8], in test [9], in [10] and in test [12]. For the same compound, the call in [13], in test [14], in [15], in [16] and in [19] was inactive. Also, the AC50 in [11] was 13.2 µM (active); in [17], 83.4 µM (active).
As for `NC(=O)c1nc(-c2cccc(-c3cc(F)ccc3OCC(F)(F)C(F)(F)F)c2)n[nH]1`, the AC50 in [1] was 51.6 µM (active); in test [7], 59.9 µM (active); in [8], 51.2 µM (active); in test [10], 24.3 µM (active); in [11], 8.11 µM (active); in [14], 16.9 µM (active). Further, the figures for the AC50 in test [15] and in [17] were 10.3 µM (active) and 33 µM (active), respectively. In addition, the compound was called inactive in [2], in test [3], in test [4], in [5], in test [6] and in test [13]. Moreover, the outcome in [16] was inactive.
Regarding `O=c1ccc2ccccc2o1`, the outcome in test [1], in test [3], in test [4], in test [5], in test [18] and in [6] was inactive. Also, the call in [7], in [8], in [9], in [10], in test [11] and in test [13] was inactive. Moreover, the compound was classed as inactive in [14], in test [15] and in test [16].
As to `O=C=NCCCCCCN=C=O`, the outcome in test [1], in [3], in [4], in [5], in [18] and in test [6] was inactive. Moreover, the compound was classed as inactive in test [7], in [8], in test [9], in [10], in test [11] and in test [12]. For the same compound, the compound was classed as inactive in test [20], in [13], in test [14], in test [15], in test [16] and in test [17].
Take `c1ccc2ccccc2c1`: the outcome in test [1], in test [3], in test [4], in [5], in test [18] and in [6] was inactive. Besides, the call in test [7], in test [8], in [10], in [11], in [12] and in test [20] was inactive. Further, the outcome in [13], in test [14], in test [15], in test [16] and in test [19] was inactive. Also, the half-maximal activity concentration (AC50) in test [6] is 100 µM (active).
